# A selection: hits, their analogues and other compounds. The true share with any hit is near 3%.
# PPC-1+TRAIL kill: compounds killing PPC-1 cancer cells with TRAIL present, primary screen, TRAIL potentiator project, ATPLite luminescence, uHTS; PPC-1 cells + TRAIL, ATPLite viability luminescence; cell killing (% activity), % at 4 µM or 5 µM; hit rate 0.41% among 220,000; AID 1443, 2008;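 active means cell killing above 50% in the first pass at 4 µM, then a duplicate retest at 5 µM averaging 50% or more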;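 further: plate controls were cells with TRAIL plus DMSO for no effect and medium-only wells lacking cells for full effect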
# SENP8 block-1: SENP8 protease inhibitors, primary screen, biochemical, luminescence; purified SENP8, Z-RLRGG-aminoluciferin cleavage; inhibition, % at 10 µM; hit rate 1.2% among 330,000; Sentrin-specific protease 8 (Homo sapiens), Q96LD8; in the data active means inhibition above about 50%
# Target sequence (Q96LD8 whole entry, looked up): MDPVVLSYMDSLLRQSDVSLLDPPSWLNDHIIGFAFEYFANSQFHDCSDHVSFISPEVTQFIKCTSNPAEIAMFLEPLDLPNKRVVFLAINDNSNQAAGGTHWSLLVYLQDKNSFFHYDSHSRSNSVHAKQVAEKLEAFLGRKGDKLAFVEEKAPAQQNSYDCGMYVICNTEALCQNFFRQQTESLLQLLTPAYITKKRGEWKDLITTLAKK
# TRAIL sens C8: viability loss with TRAIL in NB7+C8 cells, primary screen, TRAIL sensitizer project, cell-based, ATPlite luminescence; inhibition (viability loss, TRAIL sensitization), % at 10 µM; hit rate 1% among 360,000;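 active means compounds causing at least 50% loss of cell viability in the single-dose screen, relative to plate controls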
# SENP6 block: SENP6 protease inhibitors, primary screen, biochemical, luminescence, uHTS. hit rate 1.8% among 330,000. Sentrin-specific protease 6 (Homo sapiens), Q9GZR1. Recombinant SENP6 catalytic domain, aminoluciferin luminescence. inhibition, % at 10 µM. AID 2599, 2010;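 active means inhibition above about 50% at the single tested dose, limit read from the data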;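 further: plate controls were DMSO wells with enzyme for no effect and DMSO wells lacking enzyme for full effect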
# SENP8 block-2: human SENP8 protease inhibitors, primary screen, biochemical, fluorescence, Nedd8 protein substrate, uHTS; hit rate 0.64% among 360,000; recombinant SENP8; Sentrin-specific protease 8 (Homo sapiens), Q96LD8; AID 602440, 2012; inhibition, % at 20 µM; in the data active means inhibition mostly above about 40%, no sharp cut-off; inactive means mostly below about 27%
# SENP7 block: SENP7 protease inhibitors, primary screen, biochemical, luminescence, uHTS; recombinant SENP7, Z-RLRGG-aminoluciferin luminescence, 40 min; inhibition, % at 5 µM; hit rate 1.5% among 330,000;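 active means inhibition above about 50% at the single test dose, limit read from the data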;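 further: plate controls were DMSO with enzyme for no effect and no enzyme buffer wells for full effect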
# SENP8 confirm: SENP8 protease inhibitors, retest, confirmation, biochemical, luminescence, single concentration; inhibition, % at 12.5 µM; Recombinant SENP8, Z-RLRGG-aminoluciferin luminescence, 60 min; shares compounds with SENP7 block; hit rate 40% among 6,200; AID 488912, 2010;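 active means mean inhibition across replicates above about 50%, limit read from the data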
# SENP6 confirm: SENP6 protease inhibitors, confirmation, biochemical, luminescence, single concentration | shares compounds with SENP7 block | recombinant SENP6, Z-RLRGG-aminoluciferin luminescence | inhibition, % at 12.5 µM | hit rate 58% among 6,200 | AID 488915, 2010
# SENP7 conf: SENP7 protease inhibitors, retest, confirmation, biochemical, luminescence, single concentration | recombinant SENP7, Z-RLRGG-aminoluciferin luminescence, 40 min | shares compounds with SENP7 block | inhibition, % at 12.5 µM | hit rate 69% among 6,200
# Casp3 select: caspase-3 protease inhibitors, confirmation, selectivity assay for SENP inhibitor project, biochemical, single concentration. shares compounds with SENP7 block. purified caspase-3, Z-DEVD-aminoluciferin luminescence, 60 min. inhibition, % at 12.5 µM. hit rate 60% among 6,200;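 active means mean inhibition above about 50%, limit read from the data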;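 further: plate controls were enzyme with DMSO for no effect and wells without caspase-3 for full effect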
# Target sequence (P42574 28-227 limits assumed): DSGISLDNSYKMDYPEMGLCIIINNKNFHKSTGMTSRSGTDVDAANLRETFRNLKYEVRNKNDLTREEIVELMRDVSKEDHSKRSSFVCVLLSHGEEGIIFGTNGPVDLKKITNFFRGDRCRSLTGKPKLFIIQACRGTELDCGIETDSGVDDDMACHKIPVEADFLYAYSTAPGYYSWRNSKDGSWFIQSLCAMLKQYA
# SENP luc ctr: interferes with luciferase luminescence in SENP counter-screen | hit rate 39% among 6,200 | Pre-incubated SENP8/Z-RLRGG-aminoluciferin, luciferase luminescence interference | shares compounds with SENP7 block | inhibition, % at 12.5 µM;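 active means mean inhibition above about 50% when retested at one dose, limit read from the data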;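 further: plate controls were DMSO wells with completed reaction for no effect and substrate without enzyme for full effect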
# * marks the source's active call; other numbers are inactive results; / = not tested or not shown.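 How the source made its calls, unless noted: active means mean inhibition above about 50% in the one-dose retest (limit read from the data); inactive means the rest.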
SMILES,PPC-1+TRAIL kill,SENP8 block-1,TRAIL sens C8,SENP6 block,SENP8 block-2,SENP7 block,SENP8 confirm,SENP6 confirm,SENP7 conf,Casp3 select,SENP luc ctr
CCn1c(C)c(C(C)=O)cc(C#N)c1=O,14,-5,0,5,11,79*,-7,-2,-6,-3,-5
Cc1ccc(C(=O)N/N=C\C=C\c2ccccc2[N+](=O)[O-])cn1,33,-9,3,-3,26,-2,/,/,/,/,/
Cc1cc(C)cc(-c2nnc(SCC(=O)c3c(N)n(C4CC4)c(=O)[nH]c3=O)o2)c1,/,-2,-3,-6,13,-4,/,/,/,/,/
COc1cc(/C=N/N=C(\N)c2nonc2N)ccc1O,-6,89*,13,93*,14,94*,93*,92*,99*,94*,92*
COCCN1C[C@@H](CO)O[C@@H](n2cnc3c(N4CCN(CCO)CC4)ncnc32)C1,/,/,-8,/,16,/,/,/,/,/,/
O=C(Nc1ccc(S(=O)(=O)Nc2ncccn2)cc1)c1cccc(S(=O)(=O)N2CCCC2)c1,-1,-6,-7,-34,31,2,/,/,/,/,/
O=C(NCc1ccccc1)c1ccc(OC2CSC2)cc1,8,-11,4,-4,20,-10,/,/,/,/,/
Cc1ccc2c(c1)Sc1c(ccc3ccccc13)N2,24,56*,26,80*,-76,11,2,18,4,30,12
CCOC(=O)COc1cc(N)c(Cl)cc1Cl,11,80*,-1,-39,-14,0,2,-1,-4,-1,-6
COc1ccc(N2CCN(C(=O)CSc3nc4nc(C)cc(C)n4n3)CC2)cc1,/,1,-8,-7,5,-2,/,/,/,/,/
CCC(C)NC(=O)c1ccc2c(Cl)c3c(nc2c1)CCC3 (stereo not drawn),18,6,41,34,13,28,/,/,/,/,/
CCN1CCN(Cc2ccc(NC(=O)c3cc(NC(=O)c4nccnc4N)cc(OC)c3)cc2C(F)(F)F)CC1,30,-20,12,-6,-170,5,/,/,/,/,/
NC(CCc1ccccc1)c1csc(NC(=O)NCCc2ccccc2)n1 (stereo not drawn),/,/,27,/,11,/,/,/,/,/,/
O=C(O)C(=O)Nc1nc(-c2ccc3c(c2)OCCO3)cs1,/,44,6,73*,-23,24,67*,66*,89*,88*,76*
O=C1CCCC(O)=C1N=Nc1cccc(C(=O)O)c1,11,61*,3,77*,21,80*,14,78*,96*,22,70*
CN(C(=O)c1ccc(-c2ccccc2)cc1)C1CCCCC1,/,37,20,61*,7,29,14,20,30,22,4
Cc1ccc(Cl)c(N/C=C/C(=O)c2ccccc2)c1,/,49,25,77*,-33,71*,46,60*,79*,50*,29
Cc1noc(C)c1COc1ccccc1C(=O)N1CCN(S(=O)(=O)c2ccc(C(C)C)cc2)CC1,/,/,-9,/,11,/,/,/,/,/,/
COc1cc(/C=C(\C#N)c2nc3ccccc3o2)ccc1O,20,90*,37,95*,-53,80*,94*,94*,99*,86*,41
Cc1ccc(CC(=O)Nc2ncc([N+](=O)[O-])s2)cc1,6,88*,-9,91*,-175,63*,93*,93*,99*,91*,55*
Cc1csc(NC(=O)c2ccoc2C)n1,8,75*,4,90*,-19,89*,82*,82*,96*,93*,82*
O=S1(=O)CC/C(=N/Nc2ccccn2)c2cc(F)ccc21,12,-7,-11,-15,8,63*,4,7,8,4,2
CC(=O)NCCN=Cc1sc2ccccc2c1O,11,-1,-1,-18,-63,5,/,/,/,/,/
COc1ccc(/C=C2/CCc3ccccc3C2=O)cc1OC,2,-2,15,59*,-12,40,65*,63*,60*,28,43
CC1(C)CN(Cc2ccccc2)C(=O)[C@H]1CC(=O)Nc1ccc(Br)cc1,/,/,11,/,21,/,/,/,/,/,/
SMILES,PPC-1+TRAIL kill,SENP8 block-1,TRAIL sens C8,SENP6 block,SENP8 block-2,SENP7 block,SENP8 confirm,SENP6 confirm,SENP7 conf,Casp3 select,SENP luc ctr
COc1ccc(/C=C2\SC(=O)N(CCCC(=O)Nc3ccc(C(=O)O)cc3)C2=O)cc1,/,/,4,/,11,/,/,/,/,/,/
CC(C)Oc1ccc(C(=O)Nc2ccc([N+](=O)[O-])cc2)cc1,12,26,3,61*,35,86*,19,28,15,23,-1
Cc1cc(C)nc(N2CCCC(C(=O)NC(C)C)C2)n1 (stereo not drawn),4,1,-1,5,-42,-2,/,/,/,/,/
O=C1NC(=S)S/C1=C/c1ccc(OC(=O)c2ccco2)cc1,/,46,36,76*,27,29,21,32,9,26,10
O=C(Oc1ccc(Oc2ccccc2)cc1)N1CCC(O)CC1,/,2,2,7,19,6,/,/,/,/,/
O=C(Nc1ccc2sccc2c1)c1ccc(Cl)s1,37,19,18,71*,-7,86*,-25,-3,88*,50*,4
CC1(C)N=C(N)N=C(N)N1c1cccc(CN)c1,-10,-13,-17,-55,11,-1,/,/,/,/,/
O=C(Nc1nc2c(F)cc(F)cc2s1)c1ccco1,/,74*,10,88*,-81,78*,60*,88*,96*,90*,34
O=C(Nc1nc(=O)[nH]s1)c1ccccc1,10,-2,-3,-11,12,2,/,/,/,/,/
O=C(CSCc1ccc(F)cc1)Nc1ccccc1,1,3,-5,-4,4,65*,7,6,0,-3,-2

# Compound activity deposited in PubChem by Sanford-Burnham Center for Chemical Genomics.
